We go through five compounds from PubChem BioAssay (EPA / NIEHS).

Activity calls are given as the source filed them. The calls were made as follows: active = hit-call score of the fitted dose curve at least 0.9, where 1 is the maximum; inactive = score below 0.9.

Assay [1] deals with Retinoic acid receptor alpha (Homo sapiens) (UniProt P10276). In words: ATG_DR5_RAR_CIS: Attagene CIS-FACTORIAL HepG2 Assay for human Retinoic Acid Receptor Alpha (RARE), DR5 submotif (AID 2282934). Conditions: HepG2 Attagene cis-factorial RARE DR5 reporter, mRNA; actives raise or lower the signal. The method, boiled down: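 Endpoint fitted in both directions relative to DMSO as negative control. It reflects DR5 cis-element reporter mRNA induction in transiently transfected HepG2 cells, measured 24 h after dosing through RT-PCR and fluorescent capillary electrophoresis.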
Sequence of Retinoic acid receptor alpha (Homo sapiens) (P10276 whole entry, looked up): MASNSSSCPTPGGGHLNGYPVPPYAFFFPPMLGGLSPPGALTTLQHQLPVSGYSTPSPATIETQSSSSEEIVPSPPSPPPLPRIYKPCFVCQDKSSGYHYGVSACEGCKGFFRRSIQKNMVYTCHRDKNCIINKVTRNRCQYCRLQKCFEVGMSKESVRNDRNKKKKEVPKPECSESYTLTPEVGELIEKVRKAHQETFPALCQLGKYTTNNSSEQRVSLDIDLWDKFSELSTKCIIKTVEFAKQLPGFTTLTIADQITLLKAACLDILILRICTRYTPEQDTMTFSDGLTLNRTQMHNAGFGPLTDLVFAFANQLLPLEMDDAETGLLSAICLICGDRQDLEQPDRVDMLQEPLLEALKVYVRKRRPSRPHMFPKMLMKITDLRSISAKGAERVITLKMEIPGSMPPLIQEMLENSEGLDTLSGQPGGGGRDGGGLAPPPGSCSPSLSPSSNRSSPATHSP

The nature of assay [2]: BSK_3C_TissueFactor: BioMAP Diversity Plus: 3C Assay for Tissue Factor Biomarker Activity (AID 2282997). Conditions: BioMAP 3C HUVEC, tissue factor biomarker readout; actives raise or lower the signal. An outline of the steps: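 Values derive from bidirectional curve fitting against DMSO of Tissue Factor ELISA signals, taken 24 h after dosing primary human umbilical vein endothelial cells.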

The nature of assay [3]: BSK_3C_uPAR: BioMAP Diversity Plus: 3C Assay for Urokinase-type plasminogen activator receptor (uPAR) Biomarker Activity (AID 2282998). Conditions: BioMAP 3C HUVEC, uPAR biomarker ELISA; actives raise or lower the signal. The method, boiled down: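 ELISA readout of uPAR on human vascular endothelium (umbilical vein primary cells), taken 24 h after chemical dosing. Increases and decreases are both fitted relative to DMSO vehicle.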

Assay [4] can be described thus: BSK_3C_VCAM1: BioMAP Diversity Plus: 3C Assay for Vascular cell adhesion molecule 1 (VCAM1) Biomarker Activity (AID 2282999). Conditions: BioMAP 3C HUVEC, VCAM1 ELISA, cytokine-stimulated; actives raise or lower the signal. The method, boiled down: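 Human umbilical vein endothelial cells were dosed with compound for 24 h, after which cell-surface VCAM-1 was quantified by ELISA. Bidirectional curve fitting used DMSO as negative control and activity baseline.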

The nature of assay [5]: BSK_3C_Proliferation: Cell Proliferation Assessment in the BioMAP Diversity Plus: 3C Assay (AID 2283006).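 As to AC50: potency may reflect either rise or fall in cell number versus DMSO.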 Conditions: primary human endothelial cells (HUVEC). An outline of the steps:
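Human umbilical vein endothelial cells were grown sub-confluent and exposed to chemical for 48 h, then fixed with 10% TCA and stained with 0.1% sulforhodamine B; absorbance at 560 nm gave relative cell number, fitted bidirectionally against DMSO baseline.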

Read-out in assay [6]: E-selectin (Homo sapiens) (UniProt P16581)
The experiment in a line: BSK_3C_Eselectin: BioMAP Diversity Plus: 3C Assay for Eselectin Biomarker Activity (AID 2283015).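 As to outcome: cell surface E-selectin protein quantified by ELISA 24 h after dosing.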 Conditions: primary human endothelial cells (HUVEC); actives raise or lower the signal. An outline of the steps:
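Human vascular endothelium from umbilical vein is exposed to test chemicals for 24 h. E-selectin levels are read by ELISA and compared with DMSO controls.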

Read-out in assay [7]: Interleukin-1 alpha (IL1a), IL1A (gene 3552)
The experiment in a line: BSK_BE3C_IL1a: BioMAP Diversity Plus: BE3C Assay for Interleukin-1 alpha (IL1a) Biomarker Activity (AID 2283016). Conditions: primary human bronchial epithelial cells; actives raise or lower the signal. An outline of the steps:
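Human primary bronchial epithelial cells (BE3C system) were dosed with compound and IL-1a measured by ELISA 24 h later. Activity was fitted bidirectionally against DMSO baseline; cytotoxicity was tracked in parallel cultures by SRB total-protein staining.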

Read-out in assay [8]: Plasminogen activator inhibitor-1 (PAI1), SERPINE1 (gene 5054)
In words: BSK_BE3C_PAI1: BioMAP Diversity Plus: BE3C Assay for Plasminogen activator inhibitor-1 (PAI1) Biomarker Activity (AID 2283037). Conditions: primary human bronchial epithelial cells; actives raise or lower the signal. The method, boiled down: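 Human primary bronchial epithelial cells were exposed to chemical for 24 h, then PAI-1 was quantified by ELISA. Activity was fitted bidirectionally relative to the DMSO negative control baseline.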

Read-out in assay [9]: Tissue plasminogen activator (tPA), PLAT (gene 5327)
In words: BSK_BE3C_tPA: BioMAP Diversity Plus: BE3C Assay for Tissue plasminogen activator (tPA) Biomarker Activity (AID 2283041).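 Also: tPA level quantified by ELISA one day after compound addition.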 Conditions: primary human bronchial epithelial cells; actives raise or lower the signal. The method, boiled down:
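Human primary bronchial epithelial cells were dosed with chemical and tPA biomarker levels measured by ELISA 24 hours later. Activity was fitted bidirectionally against DMSO as negative control and baseline.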

Read-out in assay [10]: serum amyloid A (SAA), SAA1 (gene 6288)
The experiment in a line: BSK_CASM3C_SAA: BioMAP Diversity Plus: CASM3C Assay for serum amyloid A (SAA) Biomarker Activity (AID 2283049).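 Also: SAA protein level quantified by ELISA.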 Conditions: primary human coronary artery smooth muscle cells; actives raise or lower the signal.

Read-out in assay [11]: Thrombomodulin, THBD (gene 7056)
The experiment in a line: BSK_CASM3C_Thrombomodulin: BioMAP Diversity Plus: CASM3C Assay for Thrombomodulin Biomarker Activity (AID 2283051).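 Also: thrombomodulin protein level measured by ELISA 24 h after dosing.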 Conditions: primary human coronary artery smooth muscle cells; actives raise or lower the signal.

Read-out in assay [12]: Macrophage colony-stimulating factor (MCSF), CSF1 (gene 1435)
The experiment in a line: BSK_hDFCGF_MCSF: BioMAP Diversity Plus: hDFCGF Assay for Macrophage colony-stimulating factor (MCSF) Biomarker Activity (AID 2283060). Conditions: primary human foreskin fibroblasts; actives raise or lower the signal. An outline of the steps:
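M-CSF levels, determined by ELISA, are taken at 24 h after dosing human skin fibroblasts. Responses in either direction are fitted with DMSO serving as the baseline.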

Read-out in assay [13]: Interleukin-1 alpha (IL1a), IL1A (gene 3552)
The experiment in a line: BSK_KF3CT_IL1a: BioMAP Diversity Plus: KF3CT Assay for Interleukin-1 alpha (IL1a) Biomarker Activity (AID 2283070). Conditions: primary human keratinocytes with fibroblasts; actives raise or lower the signal. An outline of the steps:
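Human keratinocyte plus foreskin fibroblast primary co-culture, sampled 24 h after chemical dosing. IL-1a measured by ELISA; responses fitted bidirectionally against DMSO baseline (negative control), so gain or loss of signal both count.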

Read-out in assay [14]: C-C motif chemokine 2 (Homo sapiens) (UniProt P13500)
In words: BSK_KF3CT_MCP1: BioMAP Diversity Plus: KF3CT Assay for Monocyte Chemoattractant Protein 1 (MCP1/CCL2) Biomarker Activity (AID 2283073). Conditions: primary human keratinocytes with fibroblasts; actives raise or lower the signal. An outline of the steps: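 Keratinocytes and foreskin fibroblasts were co-cultured, dosed with chemical, and sampled 24 h later. MCP-1 was quantified by ELISA, and the endpoint was analyzed with bidirectional fitting using DMSO as negative control.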

Read-out in assay [15]: Matrix Metallopeptidase 9 (MMP9), MMP9 (gene 4318)
In words: BSK_KF3CT_MMP9: BioMAP Diversity Plus: KF3CT Assay for Matrix Metallopeptidase 9 (MMP9) Biomarker Activity (AID 2283074).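 As to AC50: MMP9 protein level quantified by ELISA in the co-culture.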 Conditions: primary human keratinocytes with fibroblasts; actives raise or lower the signal. An outline of the steps:
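Keratinocyte plus foreskin fibroblast human primary skin co-culture was dosed with chemical and MMP-9 was quantified by ELISA 24 h later. Bidirectional curve fitting used DMSO as negative control and activity baseline.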

Read-out in assay [16]: Interleukin-1 alpha (IL1a), IL1A (gene 3552)
The experiment in a line: BSK_LPS_IL1a: BioMAP Diversity Plus: LPS Assay for Interleukin-1 alpha (IL1a) Biomarker Activity (AID 2283080). Conditions: primary human HUVEC with PBMC; actives raise or lower the signal. The method, boiled down:
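Measured: IL-1 alpha via ELISA at 24 h in LPS-activated human umbilical vein endothelium–PBMC co-culture. Baseline: DMSO, bidirectional fitting.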

The nature of assay [17]: BSK_LPS_PGE2: BioMAP Diversity Plus: LPS Assay for Prostaglandin E2 (PGE2) Biomarker Activity (AID 2283082).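 As to AC50: secreted prostaglandin E2 measured by ELISA in LPS-stimulated co-culture.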 Conditions: primary human HUVEC with PBMC; actives raise or lower the signal. The method, boiled down:
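HUVEC plus PBMC co-culture stimulated with LPS; secreted PGE2 quantified by ELISA 24 h after chemical dosing. Activity fitted bidirectionally against DMSO as negative control and baseline; parallel SRB total-protein staining served as cytotoxicity check.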

Read-out in assay [18]: Tumor necrosis factor (Homo sapiens) (UniProt P01375)
The experiment in a line: BSK_LPS_TNFa: BioMAP Diversity Plus: LPS Assay for Tumour Necrosis Factor alpha (TNFa) Biomarker Activity (AID 2283085).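 As to AC50: TNFa protein level quantified by ELISA in the co-culture.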 Conditions: primary human HUVEC with PBMC; actives raise or lower the signal. The method, boiled down: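 Human umbilical vein endothelial cells co-cultured with PBMC were exposed to test chemical and TNFa measured by ELISA 24 h after dosing. Bidirectional curve fitting was done relative to DMSO as negative control and baseline.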

The nature of assay [19]: BSK_SAg_PBMCCytotoxicity: PBMC Cytotoxicity Assessment in the BioMAP Diversity Plus: SAg Assay (AID 2283093).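 Also: PBMC viability measured as Alamar Blue reduction fluorescence at 546/580 nm; fitted both ways against DMSO so a hit may be loss or gain of signal.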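 As to AC50: PBMC superantigen activated with SEB plus TSST-1 one hour after compound addition.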 Conditions: primary human HUVEC with PBMC. The method, boiled down:
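Human umbilical vein endothelial cells co-cultured with PBMC; PBMC (75,000/well) pre-treated with compound 1 h, then activated with SEB and TSST-1 (20 ng/mL final each) for 90 h. Alamar Blue added 6 h, fluorescence 546/580 nm; bidirectional fit versus DMSO.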

The nature of assay [20]: ATG_PPRE_CIS: Attagene CIS-FACTORIAL HepG2 Assay for human Peroxisome Proliferator-activated Response Element (PPRE) (AID 2282958). Conditions: HepG2 PPRE cis-element reporter, Attagene transcription factor profiling; actives raise or lower the signal. The method, boiled down:
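After human HepG2 hepatoma cells were transiently transfected with cis-promoter reporter constructs, they were exposed to test chemicals for 24 hours. Reporter RNA was then reverse-transcribed, PCR-amplified, FAM-labeled, HpaI-digested and quantified by capillary electrophoresis.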

Sequence of E-selectin (Homo sapiens) (P16581 whole entry, looked up): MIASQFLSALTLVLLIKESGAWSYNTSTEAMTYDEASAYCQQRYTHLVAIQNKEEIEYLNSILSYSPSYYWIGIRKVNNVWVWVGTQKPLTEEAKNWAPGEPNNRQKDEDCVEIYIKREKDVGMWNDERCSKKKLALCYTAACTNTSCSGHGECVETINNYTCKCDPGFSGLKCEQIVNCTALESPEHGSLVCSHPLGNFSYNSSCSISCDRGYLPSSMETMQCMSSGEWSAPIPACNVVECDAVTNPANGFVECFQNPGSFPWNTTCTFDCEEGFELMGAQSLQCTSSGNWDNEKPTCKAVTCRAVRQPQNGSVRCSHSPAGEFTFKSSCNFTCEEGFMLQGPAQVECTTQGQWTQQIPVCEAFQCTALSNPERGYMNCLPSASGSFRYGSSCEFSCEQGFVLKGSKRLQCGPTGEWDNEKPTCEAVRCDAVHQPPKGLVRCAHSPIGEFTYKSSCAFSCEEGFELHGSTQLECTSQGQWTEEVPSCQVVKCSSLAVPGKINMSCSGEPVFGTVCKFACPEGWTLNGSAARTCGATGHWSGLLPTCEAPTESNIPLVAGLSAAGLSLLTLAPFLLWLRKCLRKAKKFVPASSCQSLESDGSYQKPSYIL
Sequence of Tumor necrosis factor (Homo sapiens) (P01375 whole entry, looked up): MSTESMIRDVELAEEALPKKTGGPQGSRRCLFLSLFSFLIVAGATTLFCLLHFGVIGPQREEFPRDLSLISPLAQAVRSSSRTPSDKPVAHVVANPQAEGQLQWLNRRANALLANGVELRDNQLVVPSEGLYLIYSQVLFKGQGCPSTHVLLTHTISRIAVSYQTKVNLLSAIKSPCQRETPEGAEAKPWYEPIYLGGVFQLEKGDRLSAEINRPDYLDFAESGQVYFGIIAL

Consider `O=[N+]([O-])O`, for which the compound was called inactive in assay [1], in assay [2], in [3], in assay [4], in assay [5] and in [6]. Further, the outcome in assay [7], in assay [8], in assay [9], in assay [10], in [11] and in assay [12] was inactive. Besides, the outcome in assay [13], in assay [14], in assay [15], in assay [16], in assay [17] and in [18] was inactive. Further, in assay [19], the outcome was inactive.

`CC(C)COP(=O)(OCC(C)C)OCC(C)C`: the AC50 in [20] is 128 µM (active). In addition, the outcome in [2], in assay [3], in assay [4], in [5], in assay [6] and in assay [7] was inactive. Moreover, the outcome in assay [8], in assay [9], in assay [10], in assay [11], in assay [12] and in [13] was inactive. For the same compound, the outcome in assay [14], in assay [15], in assay [16], in [17], in assay [18] and in assay [19] was inactive.

Turning to `c1ccc(Nc2ccc3ccccc3c2)cc1`, the compound was classed as inactive in assay [1], in [9], in assay [10], in assay [16], in assay [18] and in assay [19]. The AC50 in [20] is 39.8 µM (active); in assay [2], 32.9 µM (active); in [3], 20 µM (active); in [4], 34.8 µM (active); in assay [5] it was 23.6 µM (active); in assay [6] it was 13.8 µM (active). Besides, the AC50 in assay [7] is 20 µM (active); in assay [8], 20 µM (active); in assay [11], 8.69 µM (active); in assay [12], 34.4 µM (active); in [13] it was 24.2 µM (active); in assay [14], 30.9 µM (active). Also, the AC50 in assay [15] is 28.3 µM (active); in [17] it was 20 µM (active).

On to `SCc1ccco1`, for which the compound was classed as inactive in assay [20].

For the compound `CCCCCCCCCCCC#N`, the compound was called inactive in [20], in assay [2], in assay [7], in assay [8], in assay [9] and in assay [10]. Also, the result in [11], in assay [13], in [14] and in assay [15] was inactive. The AC50 in [3] was 37.8 µM (active); in [4], 32.3 µM (active); in assay [5], 32.2 µM (active); in assay [6] it was 30.2 µM (active); in [12], 28.8 µM (active); in [16], 32.4 µM (active). For the same compound, the AC50 in assay [17] was 32 µM (active); in assay [18], 36.4 µM (active); in assay [19], 32 µM (active).
